Assay outcomes (PubChem BioAssay)
Only some compounds are listed: those with a hit (about 2.9% of all), similar ones and a draw of the others.
DRD3 antagonist = D3 dopamine receptor (human) antagonism; P35462; D3R cells, DiscoveRx beta-arrestin luminescence, antagonist mode; active compounds read low; 360,000 tested, 2.5% active; max response, negative = inhibition, %; AID 652054; in the data active = max response below about -50%; inconclusive = no clear call, values can overlap the other calls; note: % is set by controls: 0 for no effect and ±100 for the full control effect
Target sequence (P35462 whole entry, looked up): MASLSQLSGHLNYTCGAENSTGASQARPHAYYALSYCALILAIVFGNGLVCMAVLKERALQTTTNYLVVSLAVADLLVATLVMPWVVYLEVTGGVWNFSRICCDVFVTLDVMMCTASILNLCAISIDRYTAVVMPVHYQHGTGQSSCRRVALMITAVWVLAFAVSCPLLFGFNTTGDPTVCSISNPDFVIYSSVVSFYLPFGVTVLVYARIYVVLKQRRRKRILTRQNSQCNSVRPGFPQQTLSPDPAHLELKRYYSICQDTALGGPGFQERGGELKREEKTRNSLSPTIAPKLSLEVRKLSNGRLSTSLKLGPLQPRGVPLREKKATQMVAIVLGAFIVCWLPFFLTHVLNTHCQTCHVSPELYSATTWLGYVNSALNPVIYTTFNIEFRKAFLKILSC
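Cells expressing the human receptor were seeded at 1500 cells/well, incubated overnight at 37 degrees C in 5% CO2, then exposed to library compounds with dopamine controls for 90 minutes at 37 degrees C before luminescent detection.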
TRPML1 blocker = blocks the human TRPML1 channel; activity change, negative = inhibition, % (no concentration beside the values); 390,000 tested, 0.02% active; Q9GZU1; TRPML1-inducible cells, Ca2+ dye fluorescence, FDSS; active compounds read low; inhibition of EC80 agonist-evoked calcium signal; in the data active = activity change below about -50%; inconclusive = between about -30% and that limit;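 note: stimulus is agonist 54-4 at its EC80 concentration; % is set by controls: 0 for no effect and ±100 for the full control effect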
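Tet-induced TRPML1-DL cells loaded with Ca8 no-wash calcium dye were read kinetically on FDSS. Compound addition was followed by EC80 agonist 54-4 (4 uM final); inhibition was read over 110 s.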
TRPML1 agonist = human mucolipin-1 channel agonism; Q9GZU1; 410,000 tested, 0.12% active; activation, % (test concentration not listed); TRPML1-expressing cells, Ca2+ dye fluorescence, FDSS; in the data active = activation above about 50%; inconclusive = mostly about 30% to 49%; note: 0% is about no effect
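Kinetic FDSS Ca2+ read in Tet-induced TRPML1-DL cells (ABD Ca8 dye plus quencher, 45-90 min RT loading): baseline, then compound, then 110 s agonist window; EC80 agonist 54-4 at 4uM final added afterwards for a 110 s antagonist window.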
D3 ag = agonists of human D3 dopamine receptor. D3R DiscoveRx beta-arrestin cells, luminescence, 90 min. max activation, %. 410,000 tested, 0.58% active; in the data active = max activation above about 30%; note: 0% is about no effect
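Agonist mode: compounds and dopamine controls were applied to plated cells for 90 min at 37 degrees C after an overnight attachment at 1500 cells/well. Luminescent read-out followed 30 - 60 minutes at room temperature with DiscoveRx detection reagent.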
An asterisk follows results filed as active; ? = inconclusive; . = no result given.

SMILES | DRD3 antagonist | TRPML1 blocker | TRPML1 agonist | D3 ag
CC(C)C[C@@H](CN)NC(=O)c1nc[nH]c1C(=O)N[C@@H](Cc1ccccc1)C(=O)CNC[C@H](C)NC(=O)c1nc[nH]c1C(=O)N[C@@H](CC(C)C)C(=O)O | 7 | 6 | -1 | 7
N=C(N)SCc1nc2ccccc2c(=O)n1-c1ccccc1Cl | 19 | 1 | -1 | -3
COc1cccc2c1cc1c(=O)n(CC(=O)NCc3ccco3)nc(C)n12 | . | -3 | 1 | 4
COc1cc(CNC2CCCC2)c(Br)cc1OC1CCCC1 | -7 | 1 | 0 | -22
O=C(Nc1ccc(F)c(F)c1)c1cc(S(=O)(=O)NCc2ccc3c(c2)OCO3)ccc1F | . | -14 | 4 | -3
Cc1ccc(/C=N/N2C(=S)SC(C)(C)C2N(O)C(=O)Nc2ccc([N+](=O)[O-])cc2)cc1 (stereo not given) | -58* | -6 | 3 | -7
O=c1n(Cc2ccc(F)cc2)c2ccccc2c2nc(-c3ccccc3)nn12 | . | -17 | 0 | 5
CCOC(=O)C1CCN(Cc2cnc(Oc3ccc(OC)cc3)s2)CC1 | -55* | 9 | 1 | 3
CN1CCN(c2nc(-c3ccco3)cc(C(F)(F)F)n2)CC1 | -92* | -24 | 0 | -32
Cc1ccc(N=C2NC(=O)/C(=C/c3cccnc3)S2)c(C)c1 | -19 | 5 | 1 | -23
CCCNC(=S)NC1CC2CCCC(C1)N2Cc1ccccc1OC (stereo not given) | -11 | 23 | 0 | -3
Cc1ccc(C(=O)N2CCN(Cc3ccc4c(c3)OCO4)CC2)o1 | -62* | 4 | 2 | 2
CCOc1ccccc1N1CCN(CC(O)COc2ccc3c(C)cc(=O)oc3c2)CC1 (stereo not given) | -70* | 8 | -1 | -9
COc1ccccc1CNC(=O)C1CCN(C2=NS(=O)(=O)C(c3ccc(C)c(C)c3)=C2C)CC1 | . | 14 | 0 | -11
Cc1cc(C)c(S(=O)(=O)Nc2ccc(-c3ccc(N4CCCCCC4)nn3)cc2)c(C)c1 | . | 45 | 0 | 7
S=c1[nH]nc(-c2cc(-c3ccccc3)n[nH]2)n1/N=C/C=C/c1ccccc1 | -26 | -17 | 2 | -16
CCc1cc(C(=O)NCC(c2ccco2)N2CCCCC2)sc1C (stereo not given) | -59* | -11 | -1 | -9
CN(CCOc1ccc(Cl)cc1)CC(O)c1ccccc1 (stereo not given) | -52* | 3 | 1 | -9
C[C@@H](c1ncncc1F)C(O)(Cn1cncn1)c1ccc(F)cc1F (stereo not given in full) | . | . | . | 5
CC1CN(CCCOc2ccc([N+](=O)[O-])cc2)CC(C)O1 (stereo not given) | -15 | 38 | 0 | -7
CCOc1ccc(NC(=O)CCS(=O)(=O)c2cc3c4c(c2)CCN4C(=O)CC3)cc1 | . | -17 | -1 | 5
CCOC(=O)[C@H]1[C@H]2COc3ccc(Br)cc3[C@@H]2N2C(=O)c3ccc(Cl)cc3NC(=O)[C@@]12C | -75* | 17 | 1 | -27
CCN(c1ccccc1)S(=O)(=O)c1ccc(Cl)c(C(=O)NC2CCN(Cc3ccccc3)CC2)c1 | ? | 12 | 1 | -26
CCCCNC(=O)[C@@H]1CC=C[C@@H]2CCN(CCCC)C(=O)[C@@H]21 | . | . | -1 | .
COc1ccc(/C=C/C(=O)Nc2nc(-c3cccs3)ns2)cc1OC | . | -20 | 5 | 36*
SMILES | DRD3 antagonist | TRPML1 blocker | TRPML1 agonist | D3 ag
C=CCc1ccccc1OCC(O)CN1CCN(c2ccccc2F)CC1 (stereo not given) | ? | -16 | 1 | 28
O=C([C@@H]1CC=C[C@@H]2CCN(C3CCCCC3)C(=O)[C@@H]21)N1CCOCC1 | . | . | 0 | .
Fc1ccc2nc(N3CCOCC3)sc2c1 | -16 | 40 | 0 | -7
O=C1C=CC(=O)c2c(O)c(N3CCN(CCOCCO)CC3)c(Br)c(O)c21 | -95* | 5 | 0 | -18
CCOc1ccc(OCC)c(NC(=O)c2csc3c2CCCC3)c1 | . | 14 | 1 | 16
COc1ccc(CN2CCN(CCCc3ccccc3)C(CCO)C2)cc1OC (stereo not given) | -2 | -15 | 1 | -12
CCC(c1nnnn1CCOC)N1CCN(Cc2ccccc2)CC1 (stereo not given) | -14 | -14 | 0 | -17
Cn1c(=O)c2[nH]c(N3CCCCC3)nc2n(C)c1=O | 8 | -4 | 60* | 10
COc1cc2[nH]c(=O)c(C(=O)NCCCN3CCCCC3)c(O)c2cc1OC | -57* | 13 | 0 | -5
OCCOCCN1CCN(C2=Nc3ccccc3Sc3ccccc32)CC1 | -66* | 46 | 2 | .
CC(OCC(O)CN(C)CCOc1ccccc1)c1ccc(Cl)cc1 (stereo not given) | -69* | -3 | -1 | -5
CN(N)C(=S)Nc1ccc(F)cc1 | -13 | -6 | 0 | 37*
